# About 83,000 compounds went through this panel and 20% of them were active in at least one assay; those are over-represented in the sample as a whole.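 Activity criterion: percent growth below 10, measured after cells in 96-well plates were exposed to a single compound concentration for 48 hours.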 Values without a mark were called inactive. Activity calls are given as the source filed them.
# System: COLO 205 colon
# Test: NCI-60 one-dose screen, 48 h (100 = growth as untreated, 0 = no growth, -100 = all killed)
# Details: 10 µM unless noted
row,Compound,growth
1,CN1CCN(Cc2ccc(NC(=O)c3cncc(C#Cc4cnc5ccc(NCCCO)nn45)c3)cc2C(F)(F)F)CC1,-78% (active)
2,COC(=O)c1[nH]nc2c1C1(C(=O)N(C)c3ccccc31)C(C#N)=C(N)O2 (configuration not stated),110%
3,O=C(Cn1cc(-c2ccccc2)nn1)Nc1nc(-c2ccc(Cl)cc2)cs1,117%
4,COc1cc(OC)c(S(N)(=O)=O)cc1C(C)=O,119%
5,COc1ccccc1N1CCN(C2=CC(=O)C(C)=C(C)C2=O)CC1,112%
6,NC(N)=Nc1ccc(Oc2cccc(Nc3ccc(Br)c(C(F)(F)F)c3)c2)cn1,-73.2% (active)
7,Cn1ccnc1C(=O)/C=C/c1ccc(CNC(=O)c2ccc(F)cc2)cc1,42.8%
8,Cc1c(Cl)cccc1S(=O)(=O)Nc1ccc2c(c1)C(=O)N(C1CCC(=O)NC1=O)C2=O (configuration not stated),62.3%
9,NS(=O)(=O)c1ccc(-n2cc(-c3cccc(NC(=O)c4ccc(N5CCOCC5)c(C(F)(F)F)c4)c3)nn2)cc1,50.7%
10,CCc1cccc2c3c(sc12)C(c1ccc(OC)cc1)C(C#N)=C(/N=C/c1ccc(Cl)cc1)O3 (configuration not stated),-18.9% (active)
11,Nc1ncc(-c2ccc3ncnc(N4CCc5cc(F)c(F)cc54)c3c2)cn1,43.6%
12,COc1c(N2CC3CCCNC3C2)c(F)cc2c(=O)c(C(=O)N/N=C/c3ccc(Br)cc3)cn(C3CC3)c12 (configuration not stated),100%
13,O=C(NNc1nc2cc(F)c(F)cc2n2c(CN3CC4CNCC4C3)ccc12)c1ncccn1 (configuration not stated),9.36% (active)
14,COc1ccc(/C=C(\C#N)C(=O)N2c3ccccc3Sc3ccc(SC)cc32)cc1F,111%
15,Cc1ccc(NC(=O)CNc2cc(C(N)=O)cc(F)c2C)c(Cl)c1,112%
16,CNC(=O)c1cc(Oc2ccc3nc(NC(=O)c4cccc(OC(F)(F)F)c4)sc3c2)ccn1,106%
17,O=C1CCCC2=C1C(c1c[nH]c3ccc(Br)cc13)Cc1cc(Br)ccc1N2 (configuration not stated),42.5%
18,COc1cc2oc(-c3cccc(C(=O)N[C@@H](CC(C)C)C(=O)OC(C)(C)C)c3)cc(=O)c2c(OC)c1OC,92.8%
19,NC(N)=Nc1ccc(Nc2cccc(Nc3ccc(Cl)c(C(F)(F)F)c3)c2)cn1,-25.1% (active)

row,Compound,growth
1,CC(=O)c1nnn(-c2c(C(=O)n3nc(C)cc3C)sc(=S)n2-c2ccccc2)c1C,108%
2,CS(=O)(=O)Nc1cc(-c2ccc3ncc(C#N)c(N[C@H](CO)c4ccccc4)c3c2)cnc1Cl,57%
3,COc1ccc(C(=O)CSc2nc3c(c(Nc4ccc(S(N)(=O)=O)cc4)n2)CCCC3)cc1,108%
4,CCn1c(SCC(=O)Nc2cccc(C(=O)/C=C/c3ccc(Br)cc3)c2)nc2ccccc2c1=O,112%
5,N#Cc1c(Nc2ccccc2)nn2c(-c3ccc([N+](=O)[O-])cc3)ccnc12,107%
6,O=C(CCn1c[n+](CC(=O)c2ccc(-c3ccccc3)cc2)c2ccccc21)Nc1cccc2cccnc12,44.2%
7,COc1ccc(OC)c(-c2nc(SCC(=O)c3ccc(Br)cc3)nc(Nc3ccc(S(N)(=O)=O)cc3)c2C#N)c1,68.4%
8,FC(F)(F)c1cc(Nc2cccc(Oc3ccc(NC4=NCCN4)nc3)c2)ccc1Cl,-38.3% (active)
9,CCO/C=N/C1=C(C#N)C(c2ccc(OC)cc2)c2sc3c(CC)cccc3c2O1 (configuration not stated),34.4%
10,COc1ccc2c(c1)c(CC(=O)[Se]CCC#N)c(C)n2C(=O)c1ccc(Cl)cc1,88.4%
11,NC(=O)c1c(NC(=O)c2ccccc2C(F)(F)F)sc2c1CCC(=O)C2,38.3%
12,NC(N)=Nc1ccc(Oc2cccc(NC(N)=Nc3ccc(I)cc3F)c2)cc1,48.9%
13,COc1ccc(CCOc2cc3c(cc2OC)CCN(C(=O)NCc2cocn2)C3c2ccc(C)cc2C)cc1 (configuration not stated),-62% (active)
14,CC(C)(C)c1ccc(C(=O)Nc2nc3ccc(O)cc3s2)cc1,8.14% (active)
15,CC1(C)CC[C@]2(C(=O)N3CCOCC3)CC[C@]3(C)C(=CC[C@@H]4[C@@]5(C)C/C(=C/c6ccccn6)C(=O)C(C)(C)[C@@H]5CC[C@]43C)[C@@H]2C1,74.2%
16,CCO/C=N/C1=C(C#N)C(c2ccc(F)cc2)c2sc3c(C)cccc3c2O1 (configuration not stated),15.5%
17,COc1cc(-c2nc(SC(C)C)n(C(C)C)c(=O)c2C#N)ccc1OCc1ccccc1,34.5%
18,CCCCCc1ccc(S(=O)(=O)Nc2cccc(-c3csc(NCCN4CCN(C)CC4)n3)c2)cc1,22.2%
